# Measurements: PubChem BioAssay (EPA / NIEHS)
# Results filed as inconclusive are left out. Activity calls are given as the source filed them. The calls were made as follows: active = hit-call score of the fitted dose curve at least 0.9, where 1 is the maximum; inconclusive = response in the unintended direction; inactive = score below 0.9.
# Legend:
# [1] = biological target: rat Glutamate, NMDA Agonist Site (GluNMDA), Grin1 (gene 24408) (UniProt P35439); experiment: NVS_LGIC_rGluNMDA_Agonist: NovaScreen (NVS) Ligand-Gated Ion Channel Assay for rat Glutamate, NMDA Agonist Site (GluNMDA) (AID 2283327)
# Protocol: NVS_LGIC_rGluNMDA_Agonist is a biochemical, single-readout assay that uses extracted gene-proteins from Rat forebrain membranes in a tissue-based cell-free assay. Measurements were taken 1 hour after chemical dosing in a 48-well plate.NVS_LGIC_rGluNMDA_Agonist is one of one assay component(s) measured or calculated from the NVS_LGIC_rGluNMDA_Agonist assay. It is designed to make measurements of radioligand binding, a form of binding reporter, as detected with scintillation counting signals by Filter-based radiodetection technology.Data from the assay component NVS_LGIC_rGluNMDA_Agonist was analyzed into 1 assay endpoint. This assay endpoint, NVS_LGIC_rGluNMDA_Agonist, was analyzed in the positive analysis fitting direction relative to DMSO as the negative control and baseline of activity. Using a type of binding reporter, gain-of-signal activity can be used to understand changes in the binding as they relate to the gene Grin1. Furthermore, this assay endpoint can be referred to as a primary readout, because the performed assay has only produced 1 assay endpoint. To generalize the intended target to other relatable targets, this assay endpoint is annotated to the ion channel intended target family, where the subfamily is ligand-gated ion channel. […]
# [2] = biological target: rat Thyrotropin Releasing Hormone Receptor (TRH), Trhr (gene 25570) (UniProt Q01717); experiment: NVS_GPCR_rTRH: NovaScreen (NVS) G Protein-Coupled Receptor Assay for rat Thyrotropin Releasing Hormone Receptor (TRH) (AID 2283329);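 also: hit means lower bound tracer signal versus DMSO baseline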
# rat Thyrotropin Releasing Hormone Receptor (TRH), Trhr (gene 25570), sequence (Q01717 whole entry, looked up): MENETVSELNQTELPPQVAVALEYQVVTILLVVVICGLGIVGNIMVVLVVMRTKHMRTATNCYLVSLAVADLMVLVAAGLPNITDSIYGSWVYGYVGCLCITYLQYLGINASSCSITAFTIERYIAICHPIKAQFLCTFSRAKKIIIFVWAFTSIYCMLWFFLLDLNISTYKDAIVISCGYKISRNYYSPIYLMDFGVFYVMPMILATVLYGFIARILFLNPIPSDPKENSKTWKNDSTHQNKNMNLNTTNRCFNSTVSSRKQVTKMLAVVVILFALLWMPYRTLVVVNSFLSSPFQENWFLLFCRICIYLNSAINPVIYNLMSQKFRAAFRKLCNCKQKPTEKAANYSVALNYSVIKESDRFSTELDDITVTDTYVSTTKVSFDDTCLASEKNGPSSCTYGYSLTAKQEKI
# Method in brief: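 Cell-free radioligand binding on rat forebrain membranes; bound tracer measured by filter-based scintillation counting 4 hours after dosing. Loss of signal versus DMSO baseline indicates displacement; primary screen at 25 uM in duplicate, actives then run in concentration series.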
# [3] = biological target: human Androgen Receptor (AR), AR (gene 367) (UniProt P10275); experiment: NVS_NR_hAR: NovaScreen (NVS) Nuclear Receptor Binding Assay for human Androgen Receptor (AR) (AID 2283332)
# human Androgen Receptor (AR), AR (gene 367), sequence (P10275 whole entry, looked up): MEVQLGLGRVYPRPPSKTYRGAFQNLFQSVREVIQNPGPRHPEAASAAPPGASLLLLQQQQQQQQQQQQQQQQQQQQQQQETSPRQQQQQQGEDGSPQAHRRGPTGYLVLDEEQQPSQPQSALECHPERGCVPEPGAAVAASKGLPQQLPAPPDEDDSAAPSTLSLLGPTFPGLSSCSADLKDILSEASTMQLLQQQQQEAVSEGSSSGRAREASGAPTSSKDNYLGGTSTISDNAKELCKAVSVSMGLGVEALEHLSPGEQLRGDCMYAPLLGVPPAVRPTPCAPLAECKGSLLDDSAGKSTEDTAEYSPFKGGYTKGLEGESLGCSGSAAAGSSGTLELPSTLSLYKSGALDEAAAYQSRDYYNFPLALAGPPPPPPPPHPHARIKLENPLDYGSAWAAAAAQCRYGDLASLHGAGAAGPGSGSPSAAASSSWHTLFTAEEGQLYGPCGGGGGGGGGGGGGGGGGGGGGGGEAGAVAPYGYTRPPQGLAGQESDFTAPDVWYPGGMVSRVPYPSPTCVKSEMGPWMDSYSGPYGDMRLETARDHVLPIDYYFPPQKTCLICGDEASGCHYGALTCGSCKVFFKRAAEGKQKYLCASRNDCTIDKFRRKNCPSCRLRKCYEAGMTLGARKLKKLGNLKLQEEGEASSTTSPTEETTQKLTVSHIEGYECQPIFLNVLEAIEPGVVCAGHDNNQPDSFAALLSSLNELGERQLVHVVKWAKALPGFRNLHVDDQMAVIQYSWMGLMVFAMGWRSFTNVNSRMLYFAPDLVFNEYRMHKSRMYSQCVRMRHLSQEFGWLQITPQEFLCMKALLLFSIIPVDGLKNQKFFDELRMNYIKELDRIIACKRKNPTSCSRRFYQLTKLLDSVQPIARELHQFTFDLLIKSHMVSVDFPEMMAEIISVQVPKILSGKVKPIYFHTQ
# Method in brief: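 LnCAP cell-free extract; radioligand displacement read by scintillation counting after 20 h. Primary screen single concentration 25 uM in duplicate, actives then run as concentration series; loss-of-signal fitted relative to DMSO baseline.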
smiles,measurement,setting,value
CCn1nc(C)c2c1C(=O)NCC(c1ccc(O)cc1)=N2,outcome,[1],inactive
CCCCCCCCCC,outcome,[1],inactive
OCC(CO)(CO)CO,outcome,[2],inactive
C=CCc1cc(S(=O)(=O)c2ccc(O)c(CC=C)c2)ccc1O,AC50,[3],6.16 µM (active)
